Data published in the supplement of paper PMC8253809.

What was measured:
Assay in all cases: growth inhibition (% activity, log2 RLU normalised to DMSO / staurosporine); higher = more growth inhibition
Conditions in all cases: 33 µM
DIPGX29 = tested on: DIPGX29 (H3.3 K27M diffuse intrinsic pontine glioma line)
How it was run: (§1)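 Approved drugs, at a single final concentration of about 33 μM, were applied in triplicate to pHGG cell lines and H9-derived neural stem cells for 7 days at 37 °C, 5% CO2. The growth-inhibition value is the replicate median of log2-transformed CellTiter-Glo luminescence normalised per plate to % activity between solvent and positive control wells.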

DIPGX37 = tested on: DIPGX37 (H3.3 K27M diffuse intrinsic pontine glioma line)
How it was run: as §1

DIPGX7 = tested on: DIPGX7 (H3.3 K27M diffuse intrinsic pontine glioma line)
How it was run: as §1

DIPGX9 = tested on: DIPGX9 (diffuse intrinsic pontine glioma line)
How it was run: as §1

HGGX39 = tested on: HGGX39 (paediatric high-grade glioma line)
How it was run: as §1

HGGX6 = tested on: HGGX6 (H3.3 G34R paediatric high-grade glioma line)
How it was run: as §1

HNSC = tested on: HNSC
How it was run: as §1

SUDIPGIV = tested on: SUDIPGIV (diffuse intrinsic pontine glioma line)
How it was run: as §1

SUDIPGVI = tested on: SUDIPGVI (diffuse intrinsic pontine glioma line)
How it was run: as §1

SUDIPGXIII = tested on: SUDIPGXIII (diffuse intrinsic pontine glioma line)
How it was run: as §1

| SMILES | growth inhibition (DIPGX29) [%] | growth inhibition (DIPGX37) [%] | growth inhibition (DIPGX7) [%] | growth inhibition (DIPGX9) [%] | growth inhibition (HGGX39) [%] | growth inhibition (HGGX6) [%] | growth inhibition (HNSC) [%] | growth inhibition (SUDIPGIV) [%] | growth inhibition (SUDIPGVI) [%] | growth inhibition (SUDIPGXIII) [%] |
| --- | --- | --- | --- | --- | --- | --- | --- | --- | --- | --- |
| CCC(=O)NCC[C@@H]1CCc2ccc3c(c21)CCO3 | -0.665 | -0.134 | 1.26 | 0.325 | 1.29 | -0.174 | 3.01 | 0.00903 | 1.36 | 0.726 |
| O=C(C1CCCCC1)N1CC(=O)N2CCc3ccccc3C2C1 (stereo not given) | 0.382 | 3.23 | 1.04 | 1.99 | 2.3 | 0.441 | 3.24 | -1.19 | 3.33 | -0.635 |
| CC(=O)OCC(=O)[C@@]1(O)CC[C@H]2[C@@H]3CCC4=CC(=O)C=C[C@]4(C)[C@@]3(Cl)[C@@H](Cl)C[C@@]21C | 0.772 | 1.33 | 1.5 | 3.59 | 0.199 | -1.27 | 8.39 | -2.64 | -2.25 | 1.64 |
| O=C1c2cccc3c2[C@H](CCC3)CN1[C@@H]1CN2CCC1CC2 | 1.6 | 0.267 | -0.559 | 0.719 | 1.18 | 1.03 | -3.52 | -0.551 | 0.132 | 0.79 |
| NC(CO)C(=O)NNCc1ccc(O)c(O)c1O (stereo not given) | -0.675 | 0.574 | -0.561 | -0.46 | -0.00682 | 2.73 | -2.22 | -0.604 | 0.203 | -7.46 |
| NCC1OC(OC2C(N)CC(N)C(OC3OC(CO)C(O)C(N)C3O)C2O)C(N)C(O)C1O (stereo not given) | -1.38 | 0.63 | 0.452 | -1.1 | 1.6 | -1.9 | 30.8 | -0.143 | -4.48 | -1.57 |
| CC(C)C[C@H](NC(=O)[C@H](O)[C@H](N)Cc1ccccc1)C(=O)O | 1.26 | 0.0198 | 0.163 | -1 | -2.32 | 1.9 | 0.429 | -2.58 | 0.754 | 0.189 |
| Nc1ncnc2c1ncn2[C@@H]1O[C@H](COP(=O)(O)OP(=O)(O)OP(=O)(O)O)[C@@H](O)[C@H]1O | 1.45 | 3.53 | 0.965 | 2.77 | 1.53 | 2.37 | 1.17 | 0.305 | 3.67 | 1.19 |
| Nc1ccc(/N=N/c2ccccc2)c(N)n1 | -3.96 | -2.54 | 0.481 | -3.38 | -1.17 | -3.08 | 9.5 | -2.91 | -4.45 | 1.45 |
| COc1c(C)c2c(c(O)c1C/C=C(\C)CCC(=O)O)C(=O)OC2 | 19.1 | 19 | 12 | 16.2 | 18.1 | 14.7 | 57.6 | 10.7 | 11.8 | -4.08 |
| N#Cc1ccc(C(c2ccc(C#N)cc2)n2cncn2)cc1 | -0.88 | 0.114 | -0.157 | -0.262 | -0.621 | -0.866 | 0.581 | -0.66 | 1.28 | 1.04 |
| CCCCCCCCCCOc1cc2c(O)c(C(=O)OCC)cnc2cc1OCC | -0.3 | -1.31 | 1.61 | -0.589 | 1.16 | -2.39 | 8.91 | 1.52 | -8.46 | -1.19 |
| COCCc1ccc(OCC(O)CNC(C)C)cc1 (stereo not given) | 0.745 | 0.102 | 1.22 | 2.73 | 2.04 | 1.92 | -0.726 | 0.382 | 2.97 | -0.552 |
| CO[C@H]1C[C@@H]2CC[C@@H](C)[C@@](O)(O2)C(=O)C(=O)N2CCCC[C@H]2C(=O)O[C@H]([C@H](C)C[C@@H]2CC[C@@H](OCCO)[C@H](OC)C2)CC(=O)[C@H](C)/C=C(\C)[C@@H](O)[C@@H](OC)C(=O)[C@H](C)C[C@H](C)/C=C/C=C/C=C/1C | 4.26 | 2.47 | 3.53 | 14 | 8.9 | 7.45 | 7.71 | 1.16 | 10.5 | 1.36 |
| O=C1CCc2ccc(OCCCCN3CCN(c4cccc(Cl)c4Cl)CC3)cc2N1 | 4.57 | 3.86 | 4.16 | 4.55 | 5.69 | 3.13 | 22 | 4.8 | 4.51 | 14.8 |
| C[C@H](CS)C(=O)N1CCC[C@H]1C(=O)O | 0.445 | -0.171 | 1.27 | 1.57 | 1.84 | -1.72 | 2.42 | -0.14 | -0.111 | -0.989 |
| N[C@@H]1CN(c2c(F)cc3c(=O)c(C(=O)O)cn([C@@H]4C[C@@H]4F)c3c2Cl)CC12CC2 | 1.84 | 4.34 | 1.79 | 0.793 | 3.53 | 0.649 | 0.64 | 0.64 | 3.9 | -3.35 |

| SMILES | growth inhibition (DIPGX29) [%] | growth inhibition (DIPGX37) [%] | growth inhibition (DIPGX7) [%] | growth inhibition (DIPGX9) [%] | growth inhibition (HGGX39) [%] | growth inhibition (HGGX6) [%] | growth inhibition (HNSC) [%] | growth inhibition (SUDIPGIV) [%] | growth inhibition (SUDIPGVI) [%] | growth inhibition (SUDIPGXIII) [%] |
| --- | --- | --- | --- | --- | --- | --- | --- | --- | --- | --- |
| CC(CCc1ccc(O)cc1)NCC(O)c1ccc(O)cc1 (stereo not given) | -1.35 | 0.666 | -1 | 0.398 | 3.25 | -2.19 | 5.04 | 2.35 | 2.3 | 0.356 |
| COc1cnc(NS(=O)(=O)c2ccc(N)cc2)nc1 | -0.629 | 0.775 | -0.856 | 0.181 | -0.248 | 0.442 | 0.00282 | -1.59 | 0.403 | 1.01 |
| CCC(=O)O[C@@H](O[P@](=O)(CCCCc1ccccc1)CC(=O)N1C[C@H](C2CCCCC2)C[C@H]1C(=O)O)C(C)C | 1.88 | 3.74 | 2.4 | 1.15 | 2.87 | 2.08 | 2.72 | 1.26 | 3.21 | -1.04 |
| CN(C)c1nc(N(C)C)nc(N(C)C)n1 | -3.35 | -1.75 | -1.42 | -3.04 | -3.6 | -3.16 | -5.97 | -3.04 | -2.53 | -0.234 |
| CC(NC(=O)Cc1cc(F)cc(F)c1)C(=O)NC(C(=O)OC(C)(C)C)c1ccccc1 (stereo not given) | 0.109 | -1.56 | 0.0172 | 0.631 | 1.42 | 1.3 | 1.25 | -6.22 | -0.444 | 0.458 |
| CCS(=O)(=O)CCn1c([N+](=O)[O-])cnc1C | -0.456 | 1.05 | -1.24 | -0.171 | -0.367 | -1.57 | -1.98 | -0.809 | -3.73 | 0.464 |
| CC[C@H](C)C(=O)O[C@H]1CCC=C2C=C[C@H](C)[C@H](CC[C@@H]3C[C@@H](O)CC(=O)O3)[C@H]21 | 3.29 | -2.48 | 9.34 | 3.1 | 21.1 | 12.9 | 47.3 | 15.3 | -4.05 | 28.8 |
| CC(C)(O)c1ccccc1CC[C@@H](SCC1(CC(=O)O)CC1)c1cccc(/C=C/c2ccc3ccc(Cl)cc3n2)c1 | -0.862 | 0.461 | -2.4 | -1.33 | -0.172 | -2.63 | -3.15 | -1.21 | -0.324 | -15.7 |
| CCCCC(=O)N(Cc1ccc(-c2ccccc2-c2nnn[nH]2)cc1)[C@H](C(=O)O)C(C)C | -2.21 | -1.28 | -0.538 | -0.058 | -2.05 | -0.244 | -3.37 | 4.24 | -0.599 | -8.43 |
| CCOCC(O)COc1ccc(NC(=O)CC[S+](C)C)cc1 (stereo not given) | -1.2 | -0.984 | -0.388 | 0.757 | -1.5 | -2.39 | -2.31 | -1.12 | -0.872 | 0.764 |
| Cc1onc(-c2ccccc2)c1C(=O)N[C@@H]1C(=O)N2[C@@H]1SC(C)(C)[C@@H]2C(=O)O | -1.74 | -1.12 | -1.18 | -0.122 | -0.815 | 0.0702 | -4.11 | 0.237 | 0.245 | -1.71 |
| CN1CCC(=C2c3ccccc3CC(=O)c3sccc32)CC1 | -0.432 | 0.985 | -0.625 | 0.0911 | 0.272 | 2.44 | 1.53 | -1.24 | 0.438 | 0.861 |
| N#Cc1c(N(CC(=O)O)CC(=O)O)sc(C(=O)O)c1CC(=O)O | -0.0468 | -1.11 | -0.504 | 1.29 | 1.34 | -1.45 | 27.7 | 1.52 | 0.043 | -2.77 |
| Fc1ccc([C@@H]2CCNC[C@H]2COc2ccc3c(c2)OCO3)cc1 | 1.88 | 0.828 | 1.44 | -0.123 | -1.48 | 0.754 | 54.9 | -0.812 | -0.542 | 1.2 |
| COC(=O)N/N=C/c1c[n+]([O-])c2ccccc2[n+]1[O-] | 2.48 | 4.18 | 1.83 | 0.689 | 2.31 | 0.191 | 4.92 | 3 | 5.18 | -3.09 |
| COc1cc(Nc2c(C#N)cnc3cc(OCCCN4CCN(C)CC4)c(OC)cc23)c(Cl)cc1Cl | 8.64 | 2.05 | 4.98 | 6.92 | 9.47 | 10.9 | 41.9 | -1.39 | 8.4 | 1.71 |
| COc1ccc2cccc(CCNC(C)=O)c2c1 | -3.08 | -0.948 | -1.76 | -2.3 | -1.63 | -4.45 | -2.84 | -2.11 | -2.45 | -0.361 |
